Experimental data published in PubChem BioAssay AID1159580 (chemical genetic matrix, 2015).
“And” between values parts separate entries of the source, which are not always exact repeats. Identical values can stand only once. In all, about 5,500 compounds went through this assay and about 2,000 (36%) were called active. Inconclusive results (about 18%) are left out. No stated cut-off is given here; in the data, active means normalized growth mostly below about 0.91 (no sharp cut-off); inconclusive means no clear call, values can overlap the other calls; inactive means mostly above about 0.92. The list shows a part of the results.

Assay: chemical genetic growth profiling, strain panel (AID 1159580);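 further: tested at 20 µM; growth read once vehicle control cultures reached saturation at 30 °C; 1 = growth at the plate median or of vehicle wells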
Details: S. cerevisiae deletion strains, growth OD

Measured: normalized growth

CC(=O)O[C@@H]1CC2C(C)(C)C(=O)CC[C@]2(C)C2CC[C@@]3(C)[C@H](c4ccoc4)OC(=O)C4OC43[C@@]21C (some centres not stated)
inactive: locus YAL013W, strain DEP1, stronger effect = lower value 1.01 | locus YAL021C, strain ccr4, stronger effect = lower value 1.01 | locus YAL026C, strain drs2, stronger effect = lower value 0.982 | locus YAL030W, strain snc1, stronger effect = lower value 0.987 | locus YBL061C, strain skt5, stronger effect = lower value 0.98 | locus YBR009C, strain hhf1, stronger effect = lower value 0.985 | locus YBR021W, strain FUR4, stronger effect = lower value 0.953 | locus YBR023C, strain chs3, stronger effect = lower value 0.992 | locus YBR171W, strain sec66, stronger effect = lower value 0.952 | locus YBR229C, strain ROT2, stronger effect = lower value 1 | locus YBR231C, strain swc5, stronger effect = lower value 1.01 | locus YBR279W, strain paf1, stronger effect = lower value 0.991 | locus YCL011C, strain gbp2, stronger effect = lower value 0.977 | locus YCL016C, strain dcc1, stronger effect = lower value 1.03 | locus YCL029C, strain bik1, stronger effect = lower value 1.02 | locus YCL069W, strain vba3, stronger effect = lower value 0.96 | locus YCR088W, strain abp1, stronger effect = lower value 0.973 | locus YDL005C, strain med2, stronger effect = lower value 0.968 | locus YDL035C, strain GPR1, stronger effect = lower value 0.985 | locus YDL040C, strain nat1, stronger effect = lower value 0.976 | locus YDL074C, strain BRE1, stronger effect = lower value 0.985 | locus YDL101C, strain DUN1, stronger effect = lower value 1.01 | locus YDL134C, strain PPH21, stronger effect = lower value 0.992 | locus YDL185W, strain tfp1, stronger effect = lower value 1.01 | locus YDL192W, strain arf1, stronger effect = lower value 1.01 | locus YDR001C, strain nth1, stronger effect = lower value 0.981 | locus YDR069C, strain doa4, stronger effect = lower value 0.943 | locus YDR101C, strain arx1, stronger effect = lower value 0.994 | locus YDR137W, strain rgp1, stronger effect = lower value 0.968 | locus YDR159W, strain sac3, stronger effect = lower value 0.917 | locus YDR162C, strain NBP2, stronger effect = lower value 0.981 | locus YDR195W, strain ref2 0.972 | locus YDR297W, strain sur2, stronger effect = lower value 0.98 | locus YDR318W, strain mcm21, stronger effect = lower value 1 | locus YDR334W, strain swr1, stronger effect = lower value 0.98 | locus YDR335W, strain msn5, stronger effect = lower value 0.981 | locus YDR388W, stronger effect = lower value 1.01 | locus YDR392W, strain spt3, stronger effect = lower value 0.897 | locus YDR502C, strain sam2, stronger effect = lower value 1.02 | locus YEL003W, strain gim4, stronger effect = lower value 0.965 | locus YEL037C, strain rad23, stronger effect = lower value 0.978 | locus YEL061C, strain CIN8 (second series), stronger effect = lower value 0.961 | locus YEL061C, strain CIN8, stronger effect = lower value 1 | locus YER015W, strain faa2, stronger effect = lower value 1 | locus YER016W, strain bim1, stronger effect = lower value 0.972 | locus YER110C, stronger effect = lower value 1.02 | locus YER111C, strain swi4, stronger effect = lower value 0.961 | locus YER155C, strain BEM2 (second series), stronger effect = lower value 1.01 | locus YER155C, strain BEM2, stronger effect = lower value 0.978 | locus YER167W, strain BCK2, stronger effect = lower value 0.993 | locus YFR010W, strain ubp6, stronger effect = lower value 0.958 | locus YGL078C, strain dbp3, stronger effect = lower value 1.01 | locus YGL086W, strain mad1, stronger effect = lower value 1.01 | locus YGL167C, strain pmr1, stronger effect = lower value 0.989 | locus YGL173C, strain kem1, stronger effect = lower value 0.957 | locus YGL227W, strain vid30, stronger effect = lower value 0.975 | locus YGL240W, strain doc1, stronger effect = lower value 0.979 | locus YGL248W, strain PDE1, stronger effect = lower value 0.998 | locus YGR135W, strain pre9, stronger effect = lower value 1.03 | locus YGR252W, strain gcn5, stronger effect = lower value 0.959 | locus YHR013C, strain ard1, stronger effect = lower value 0.979 | locus YHR027C, strain rpn1, stronger effect = lower value 0.987 | locus YHR030C, strain SLT2, stronger effect = lower value 1.01 and 0.997 | locus YHR079C, strain IRE1 (second series), stronger effect = lower value 1.02 | locus YHR079C, strain IRE1, stronger effect = lower value 0.987 | locus YHR094C, strain hxt1, stronger effect = lower value 1.02 | locus YHR129C, strain ARP1, stronger effect = lower value 0.999 | locus YHR142W, strain chs7, stronger effect = lower value 0.96 | locus YHR200W, strain rpn10, stronger effect = lower value 1 | locus YIL066C, strain RNR3, stronger effect = lower value 0.982 | locus YIL073C, strain SPO22, stronger effect = lower value 1.01 | locus YIL125W, strain kgd1, stronger effect = lower value 0.998 | locus YIR030C, strain dcg1, stronger effect = lower value 1.01 | locus YJL092W, strain hpr5, stronger effect = lower value 0.973 | locus YJL095W, strain BCK1 (second series), stronger effect = lower value 0.993 | locus YJL095W, strain BCK1, stronger effect = lower value 0.994 and 0.967 | locus YJL115W, strain asf1, stronger effect = lower value 0.99 | locus YJL129C, strain trk1, stronger effect = lower value 0.928 | locus YJL134W, strain LCB3, stronger effect = lower value 0.999 | locus YJL154C, strain vps35, stronger effect = lower value 0.984 | locus YJL164C, strain tpk1, stronger effect = lower value 1.01 | locus YJL166W, strain qcr8, stronger effect = lower value 0.977 | locus YJL168C, strain set2, stronger effect = lower value 1.02 | locus YJL187C, strain SWE1 (second series), stronger effect = lower value 1.01 | locus YJR066W, strain TOR1, stronger effect = lower value 0.95 | locus YJR075W, strain HOC1, stronger effect = lower value 0.992 | locus YKL009W, strain mrt4, stronger effect = lower value 0.98 | locus YKL068W, stronger effect = lower value 1 | locus YKL085W, strain MDH1 (second series), stronger effect = lower value 1.01 | locus YKL085W, strain MDH1, stronger effect = lower value 1.01 | locus YKL160W, strain elf1, stronger effect = lower value 1.03 | locus YKL190W, strain CNB1, stronger effect = lower value 1 | locus YKR001C, strain vps1, stronger effect = lower value 0.987 | locus YKR026C, strain gcn3, stronger effect = lower value 0.966 | locus YKR091W, strain srl3, stronger effect = lower value 0.996 | locus YLL001W, strain dnm1, stronger effect = lower value 0.959 | locus YLL026W, stronger effect = lower value 0.989 | locus YLL041C, strain sdh2, stronger effect = lower value 1 | locus YLR027C, strain aat2, stronger effect = lower value 1 | locus YLR039C, strain RIC1, stronger effect = lower value 1.03 | locus YLR058C, strain SHM2, stronger effect = lower value 1 | locus YLR102C, strain apc9, stronger effect = lower value 1.01 | locus YLR113W, strain HOG1, stronger effect = lower value 1.02 | locus YLR221C, strain rsa3, stronger effect = lower value 0.946 | locus YLR258W, strain gsy2, stronger effect = lower value 0.988 | locus YLR262C, strain YPT6 (second series), stronger effect = lower value 0.97 | locus YLR262C, strain YPT6, stronger effect = lower value 1.01 | locus YLR268W, strain sec22, stronger effect = lower value 0.994 | locus YLR320W, strain mms22, stronger effect = lower value 0.969 | locus YLR342W, strain FKS1 (second series), stronger effect = lower value 1 | locus YLR342W, strain FKS1, stronger effect = lower value 0.977 | locus YLR357W, strain rsc2, stronger effect = lower value 1.02 | locus YLR370C, strain arc18, stronger effect = lower value 0.957 | locus YLR371W, strain rom2, stronger effect = lower value 1 | locus YLR384C, strain iki3, stronger effect = lower value 0.976 | locus YLR418C, strain cdc73, stronger effect = lower value 0.979 | locus YML016C, strain PPZ1, stronger effect = lower value 0.994 | locus YML032C, strain rad52, stronger effect = lower value 0.995 | locus YML120C, strain ndi1, stronger effect = lower value 1.01 | locus YML124C, strain tub3, stronger effect = lower value 1 | locus YMR058W, strain fet3, stronger effect = lower value 0.991 | locus YMR078C, strain ctf18, stronger effect = lower value 1.01 | locus YMR125W, strain sto1, stronger effect = lower value 0.978 | locus YMR129W, stronger effect = lower value 0.985 | locus YMR205C, strain PFK2, stronger effect = lower value 1 | locus YMR223W, strain ubp8, stronger effect = lower value 1.01 | locus YMR231W, strain pep5, stronger effect = lower value 0.966 | locus YMR307W, strain GAS1, stronger effect = lower value 0.937 | locus YNL067W, strain RPL9B, stronger effect = lower value 1.01 | locus YNL071W, strain lat1, stronger effect = lower value 0.989 | locus YNL153C, strain GIM3, stronger effect = lower value 1.01 | locus YNL183C, strain NPR1, stronger effect = lower value 0.982 | locus YNL209W, strain ssb2, stronger effect = lower value 0.997 | locus YNL233W, strain BNI4, stronger effect = lower value 0.997 | locus YNL248C, strain rpa49, stronger effect = lower value 0.942 | locus YNL250W, strain rad50, stronger effect = lower value 1.01 | locus YNL271C, strain bni1, stronger effect = lower value 1.01 | locus YNL298W, strain CLA4, stronger effect = lower value 1.01 | locus YNL307C, strain MCK1, stronger effect = lower value 1.02 | locus YNL322C, strain KRE1 (second series), stronger effect = lower value 0.985 | locus YNR049C, strain mso1, stronger effect = lower value 0.98 | locus YNR052C, strain pop2, stronger effect = lower value 1.01 | locus YOL012C, strain htz1 0.799 | locus YOL147C, strain pex11, stronger effect = lower value 1.01 | locus YOR001W, strain rrp6, stronger effect = lower value 0.925 | locus YOR061W, strain CKA2, stronger effect = lower value 0.985 | locus YOR069W, strain VPS5, stronger effect = lower value 1.01 | locus YOR070C, strain gyp1, stronger effect = lower value 0.989 | locus YOR080W, strain dia2, stronger effect = lower value 0.976 | locus YOR083W, strain WHI5, stronger effect = lower value 1.03 | locus YOR106W, strain vam3, stronger effect = lower value 1 | locus YOR136W, strain idh2, stronger effect = lower value 1.02 | locus YOR144C, strain elg1, stronger effect = lower value 1 | locus YOR184W, strain ser1, stronger effect = lower value 0.989 | locus YOR231W, strain MKK1, stronger effect = lower value 1.01 | locus YOR265W, strain rbl2, stronger effect = lower value 0.979 | locus YOR270C, strain vph1, stronger effect = lower value 0.835 | locus YOR290C, strain snf2, stronger effect = lower value 1.01 | locus YOR316C, strain cot1, stronger effect = lower value 1.02 | locus YPL051W, strain arl3, stronger effect = lower value 0.964 | locus YPL055C, strain LGE1, stronger effect = lower value 0.963 | locus YPL078C, strain atp4, stronger effect = lower value 1.03 | locus YPL106C, strain sse1, stronger effect = lower value 1.01 | locus YPL240C, strain hsp82, stronger effect = lower value 0.978 | locus YPL241C, strain CIN2, stronger effect = lower value 0.999 | locus YPL256C, strain CLN2, stronger effect = lower value 1.01 | locus YPR119W, strain clb2, stronger effect = lower value 1.01 | locus YPR141C, strain kar3, stronger effect = lower value 1.01 | locus YPR163C, strain tif3, stronger effect = lower value 1.01 | locus YPR167C, strain met16, stronger effect = lower value 1.01 | strain wtn01, stronger effect = lower value 0.977
active: locus YGL253W, strain hxk2, stronger effect = lower value 0.874
